Measured potencies and affinities stand elsewhere. Results filed as inconclusive are left out. The source made the active and inactive calls.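 The calls were made as follows, unless noted: active = signal drop whose fitted half-maximal concentration is at most twice the top valid dose, in every test run; inconclusive = mixed calls across runs, poor fit, or flat 30 to 70% inhibition; inactive = wrong direction, flat within 30%, or potency beyond limit.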
Assays:
[1] = RMG-1 ovarian cancer cell viability loss – cherry-pick, dose response (AID 687029); conditions: RMG-1 viability, CellTiterGlo ATP luminescence, 96 h; series mostly up to 35 µM;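 also: cells exposed to compound for 96 hours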
[2] = IOSE-T80 viability loss, PAX8-independent line – cell-based, cherry-pick, selectivity assay for PAX8 inhibitor project, dose response (AID 687032;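 active = fitted half-maximal concentration for viability loss no higher than twice the top valid dose, in every repeat run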;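 also: cells exposed to compound for 96 h before reading; 0% = neutral control wells and -100% = 2 µM mitoxantrone kill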); conditions: CellTiterGlo ATP luminescence, 96 h; series mostly up to 35 µM
[3] = CMV-driven luciferase expression suppression in HEK293 – cell-based, luminescence, dry powder, counter-screen for Pax8 inhibitor project, dose response (AID 743020;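 active = signal-lowering compounds whose fitted half-maximal concentration is at or below twice the top tested dose in every run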;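 also: HEK293 cells stably expressing the CMV luciferase reporter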); conditions: HEK293 CMV-luciferase reporter, SteadyGlo luminescence, 24 h; series mostly up to 35 µM
[4] = general cell-killing toxicity readout – plate reader, dry powder samples, cytotoxicity control for PAX8 inhibitor project, dose response (AID 743021; call rule not given here); conditions: cell line, non-specific cytotoxicity counter-screen; series mostly up to 35 µM
[5] = IGROV1 cell killing – plate reader, dry powder samples, PAX8 inhibitor project, dose response (AID 743043; call rule not given here;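 also: more negative means fewer viable cells or more cytotoxicity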); conditions: IGROV1 ovarian cancer cell cytotoxicity; series mostly up to 35 µM
[6] = toxicity toward immortalized ovarian surface epithelium – cell-based, plate reader, dry powder samples, cytotoxicity control for PAX8 inhibitor project, dose response (AID 743045; call rule not given here;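 also: 0% = neutral control median and -100% = positive control median; more negative values mean more cell killing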); conditions: IOSE-T80 ovarian epithelial cells; series mostly up to 35 µM
[7] = OVCAR8 cell viability loss – plate reader, dry powder samples, PAX8 project, dose response (AID 743197; call rule not given here); conditions: series mostly up to 35 µM
[8] = A2780 cell killing – plate reader, dry powder samples, cytotoxicity control, dose response (AID 743046; call rule not given here;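 also: 0% = neutral control wells and -100% = cytotoxic reference compound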); conditions: A2780 ovarian cancer cytotoxicity; series mostly up to 35 µM
[9] = PAX8 transcriptional activity inhibition in RMG-I – RMG-I cells, luciferase, cherry-pick, dose response (AID 687027;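 active = every replicate test run called active, with the signal dropping as expected and potency within twice the top valid dose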); conditions: RMG-I TPO-Luc reporter, SteadyGlo luminescence, 24 h; series mostly up to 8 µM
[10] = OVCAR-3 cell viability loss – plate reader, dry powder samples, PAX8 inhibitor project, dose response (AID 743044; call rule not given here); conditions: NIH:OVCAR-3 ovarian cancer cell viability, active compounds read low; at 4.2 µM unless noted
[11] = viability loss in HeLa cells – cell-based, ATP luminescence, cherry-pick samples, cytotoxicity control, dose response (AID 687004;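 active = a fitted half-maximal concentration no higher than twice the top valid tested dose, with signal falling as cells die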;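 also: 0% = neutral control median and -100% = staurosporine 10 µM control median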); conditions: ATP luminescence (CellTiter-Glo), 48 h; series mostly up to 26 µM

Measured: max activity

O=c1[nH]c2ccccc2n1C1CCN(C(c2cc3ccccc3o2)c2nnnn2-c2ccc3c(c2)OCCO3)CC1 (stereo not given)
inactive: [1]

CSCCC(c1nnnn1-c1ccc2c(c1)OCCO2)N1CCC(n2c(=O)[nH]c3ccccc32)CC1 (stereo not given)
inactive: [1] | [2] | [3] | [4]

O=c1[nH]c2ccccc2n1C1CCN(C(c2cc3ccccc3o2)c2nnnn2Cc2ccccc2)CC1 (stereo not given)
inactive: [1] | [2] | [3]

O=c1[nH]c2ccccc2n1C1CCN(C(c2ccccc2OC(F)(F)F)c2nnnn2-c2ccc3c(c2)OCCO3)CC1 (stereo not given)
inactive: [1]

C=C1C(C)C2C(Cc3ccccc3)NC(=O)C23OC(=O)/C=C/C(O)CCCC(C)C/C=C/C3C1O (stereo not given)
inactive: [1] | [2]

CC12CCC3C(CCC4(O)CC(O)CCC34C=NO)C1(O)CCC2C1=COC(=O)C1 (stereo not given)
inactive: [1] | [2] | [3] | [4]

COc1cc2c(c(OC)c1OC)-c1ccc(O)cc1[C@@H](NC(C)=O)CC2
inactive: [1] | [2] | [3] | [4]

COc1ccc(-n2nnnc2C(CCc2ccccc2)N2CCC(n3c(=O)[nH]c4ccccc43)CC2)cc1 (stereo not given)
inactive: [1]

COC(=O)C1=C(C(=O)OC)C2OC1c1cc3ccccc3cc12
inactive: [1] | [2]

O=c1[nH]c2ccccc2n1C1CCN(C(CCc2ccccc2)c2nnnn2-c2ccc3c(c2)OCCO3)CC1 (stereo not given)
inactive: [1]

O=C(Cc1cccnc1)N1CCCCN2[C@H](C1)[C@H](c1ccc(C#CC3CCCC3)cc1)[C@@H]2CO
not listed: [8] | [9] | [10] | [11]
inactive: all other assays above

CC1=C(O)C(=O)C=C2C1=CC=C1C2(C)CCC2(C)C3CC(C)(C(=O)O)CCC3(C)CCC12C (stereo not given)
inactive: [1] | [2] | [3]

CC[C@@]1(O)C(=O)OCc2c1cc1n(c2=O)Cc2cc3c(NC(=O)CN)cccc3nc2-1
inactive: [1] | [2] | [3] | [4]

COC(=O)C1=C(c2ccc(F)cc2OCc2ccccc2)C[C@@H]2CC[C@H]1N2C(=O)NC1Cc2ccccc2C1
inactive: [1] | [2] | [3] | [4]

O=c1[nH]c2ccccc2n1C1CCN(C(CCc2ccccc2)c2nnnn2Cc2ccccc2)CC1 (stereo not given)
inactive: [1] | [2] | [3]

COC(=O)C1=C(c2ccc(F)cc2OCc2ccccc2)C[C@@H]2CC[C@H]1N2C(=O)NCc1ccc2[nH]ccc2c1
inactive: [1] | [2] | [3] | [4]

O=C(Cc1ccncc1)N1CCCCN2[C@H](C1)[C@H](c1ccc(C#Cc3ccccc3F)cc1)[C@@H]2CO
inactive: [1] | [2] | [3] | [4] | [6] | [8]

CC[C@H](C)[C@@H]1NC(=O)CNC(=O)c2csc(n2)[C@H](C(C)(C)O)OC(=O)C(C)(C)[C@H](CCCC(C)(Cl)Cl)OC(=O)c2csc1n2
inactive: [1] | [2] | [3] | [4]

CCCc1nc2ccc(Br)cc2c(=O)n1-c1ccc([N+](=O)[O-])c(C(F)(F)F)c1
inactive: [9] | [1] | [2] | [3] | [4]

O=C(Cc1cccnc1)N1CCCCN2[C@H](C1)[C@H](c1ccc(/C=C/c3ccccc3)cc1)[C@@H]2CO
inactive: [1] | [2] | [3] | [5] | [6]

O=c1[nH]c2ccccc2n1C1CCN(C(c2cccc3ccccc23)c2nnnn2-c2ccc3c(c2)OCCO3)CC1 (stereo not given)
inactive: [1] | [2] | [3] | [4]

CCn1nc(/C=C/c2ccccc2)nc2c(=O)n(C)c(=O)nc1-2
inactive: [1]

CC(=O)OC(C)(C)/C=C/C(=O)C(C)(O)C1C(O)CC2(C)C3CC=C4C(CC(O)C(=O)C4(C)C)C3(C)C(=O)CC12C (stereo not given)
inactive: [1] | [2] | [3] | [4]

C[C@H]1CCC/C=C/[C@@H]2C[C@H](O)C[C@H]2[C@H](O)/C=C/C(=O)O1
inactive: [1] | [2] | [3] | [4]

O=C(Cc1ccccn1)N1CCCCN2[C@@H](CO)[C@@H](c3ccc(-c4ccccc4F)cc3)[C@@H]2C1
inactive: [1] | [2] | [3] | [5] | [10] 31.6% [at 0.5 µM] | [6] | [8] | [7]

CC1=CC(C)CC(C)OC(=O)CC(c2ccc(O)cc2)NC(=O)C(Cc2c(Br)[nH]c3ccccc23)N(C)C(=O)C(C)NC(=O)C(C)C1 (stereo not given)
inactive: [1] | [2] | [3] | [4]

C[C@H]1CN([C@@H](C)CO)C(=O)CCCn2nncc2CO[C@H]1CN(C)C(=O)Oc1cccc2ccccc12
inactive: [11]

C[C@@H]1O[C@@H](O[C@@H]2C=C3CCC4C(CC[C@]5(C)[C@@H](c6ccc(=O)oc6)CC[C@]45O)[C@@]3(C)CC2)[C@H](O)[C@H](O)[C@H]1O (stereo not given in full)
inactive: [1] | [2] | [3] | [4]

N#CC1c2ccccc2-n2nncc2CN1Cc1cc(Cl)cc(Cl)c1 (stereo not given)
inactive: [1] | [2] | [3] | [4]

O=c1[nH]c(CN2CC=C(c3ccccc3)CC2)nc2cc(C(F)(F)F)ccc12
inactive: [11]

NC(=O)c1cn(C2OC(CO)C(O)C2O)c2ncnc(N)c12 (stereo not given)
inactive: [1] | [2]

CC1=C(N2CC2)C(=O)C(CO)=C(N2CC2)C1=O
inactive: [1] | [2] | [3]

C[C@@H]1CN([C@@H](C)CO)C(=O)CCCn2nncc2CO[C@H]1CN(C)C(=O)Oc1cccc2ccccc12
inactive: [11]

COc1cc(C2c3cc4c(c(O)c3CC3COC(=O)C32)OCO4)cc(OC)c1OC (stereo not given)
inactive: [1] | [2] | [4]

C[C@@H]1O[C@@H](O[C@H]2C[C@@H](O)[C@]3(CO)[C@H]4[C@H](O)C[C@]5(C)[C@@H](C6COC(=O)C6)CC[C@]5(O)[C@@H]4CC[C@]3(O)C2)[C@H](O)[C@H](O)[C@H]1O (stereo not given in full)
inactive: [1] | [2] | [4]

CC(N)C(=O)NC1C2C(=C(O)CC(O)C2O)C(=O)OC1(C)C(Cl)Cl (stereo not given)
inactive: [1] | [4]

CC(=O)OC1CC(OC2C(O)CC(OC3C(O)CC(OC4CCC5(C)C(CCC6C5CCC5(C)C(C7=CC(=O)OC7)CCC65O)C4)OC3C)OC2C)OC(C)C1OC1OC(CO)C(O)C(O)C1O (stereo not given)
inactive: [1] | [2] | [4]

Cc1ccc(C(=O)N[C@@H](C)CN2C3=NC[C@@H](Cc4ccccc4)N3C[C@H]2Cc2ccc(O)cc2)cc1Br
inactive: [1] | [3] | [4]

C[C@]12CC[C@H](O)C[C@H]1CC[C@@H]1[C@@H]2CC[C@]2(C)[C@@H](C3=CC(=O)OC3)CC[C@]12O
inactive: [1] | [3] | [4]

Cc1c(C(=O)c2cccc3ccccc23)c2cccc3c2n1[C@H](CN1CCOCC1)CO3
inactive: [1] | [3] | [4]

COC1CC2C=C(C)C=CC=CC(=O)NC(c3ccccc3)CC=CCCC(O)CC(=O)C2=C1O (stereo not given)
inactive: [1] | [3]

COC1C(O)C(C)OC(OC2CCC3(C)C(CCC4C3C(O)CC3(C)C(C5=CC(=O)OC5)CCC43O)C2)C1O (stereo not given)
inactive: [1] | [2] | [4]

O=C1NC2C(O)C(O)C(O)C(O)C2c2cc3c(c(O)c21)OCO3 (stereo not given)
inactive: [1] | [2] | [4]

CC(=CCOc1ccc2ccc(=O)oc2c1)C1=CC(=O)C(C)(C)O1
inactive: [1] | [2] | [4]

CC1CC(C)CC(C)C(O)C(C#N)=CC=CCC(C2CCCC2C(=O)O)OC(=O)CC(O)C(C)C1 (stereo not given)
inactive: [1] | [3] | [4]

COc1cccc(C(c2nnnn2Cc2ccccc2)N2CCC(n3c(=O)[nH]c4ccccc43)CC2)c1OC (stereo not given)
inactive: [1] | [2] | [4]

CN1C2CCC1/C(=C/c1ccccn1)C(=O)/C2=C\c1ccccn1
inactive: [1] | [2] | [4]

COC(=O)C1=C(c2ccc(F)cc2OCc2ccccc2)C[C@@H]2CC[C@H]1N2C(=O)NCc1ccc(C)cc1
inactive: [1] | [3] | [4]

CC1CCC/C=C/C2CC(O)CC2C(O)/C=C/C(=O)O1 (stereo not given)
inactive: [1] | [2] | [4]

O=C(C1CC1)N1C[C@@H]2N[C@H](C1)[C@@H]2c1ccc(-c2ccncc2)cc1
inactive: [1] | [2] | [4]

CC(=O)OC1CC(OC2C(O)CC(OC3C(O)CC(OC4CCC5(C)C(CCC6C5CCC5(C)C(C7=CC(=O)OC7)C(O)CC65O)C4)OC3C)OC2C)OC(C)C1OC1OC(CO)C(O)C(O)C1O (stereo not given)
inactive: [1] | [4]

COc1cccc(C(c2nnnn2-c2ccc3c(c2)OCCO3)N2CCC(n3c(=O)[nH]c4ccccc43)CC2)c1OC (stereo not given)
inactive: [1] | [2] | [4]

CC(=O)OC(C)(C)/C=C/C(=O)C(C)(O)C1[C@H](O)C[C@@]2(C)C3CC=C4C(CC[C@@H](O)C4(C)C)[C@]3(CO)C(=O)C[C@]12C (stereo not given in full)
inactive: [1] | [3] | [4]

C[C@]12CC[C@H](O)C[C@H]1CC[C@@H]1[C@@H]2C[C@@H](O)[C@]2(C)[C@@H](C3=CC(=O)OC3)CC[C@]12O
inactive: [1] | [2] | [4]

CN(C)CC(C(=O)Cc1ccccc1)c1ccccc1 (stereo not given)
inactive: [1] | [3] | [4]

CC12CCC3C(CCC4(O)CC(O)CCC34C=O)C1(O)CCC2C1=CC(=O)OC1 (stereo not given)
inactive: [1] | [2] | [4]

CSCCC(c1nnnn1Cc1ccccc1)N1CCC(n2c(=O)[nH]c3ccccc32)CC1 (stereo not given)
inactive: [1] | [3] | [4]

CCC1CN2CCc3cc(OC)c(OC)cc3C2CC1CC1NCCc2c1[nH]c1ccc(O)cc21 (stereo not given)
inactive: [1] | [2] | [4]

COc1ccc(C(c2nnnn2Cc2ccccc2)N2CCC(n3c(=O)[nH]c4ccccc43)CC2)cc1 (stereo not given)
inactive: [1] | [3] | [4]

COc1ccc(CC2C(=O)NC(C)C(=O)N(C)C3C(=O)N(C)C(Cc4ccc(O)c(c4)Oc4ccc(cc4)C3O)C(=O)NC(C)C(=O)NC(C)C(=O)N2C)cc1 (stereo not given)
inactive: [1] | [2] | [4]

O=C(c1ccccc1)C(CN1CCCC1)c1ccccc1 (stereo not given)
inactive: [1] | [2] | [4]
